Most compounds without a hit are left out; they make up all but 11% or so of the library.
USP17 block: blocks human USP17 ubiquitin-rhodamine cleavage. A8MUK1. purified USP17, Ub-rhodamine cleavage fluorescence, 3 h. 6.5% of 47,000 active. AID 1645855. inhibition, % at 50 µM
USP30 block: blocks human USP30 ubiquitin-rhodamine cleavage; Q70CQ3; purified USP30, Ub-rhodamine cleavage fluorescence; inhibition, % at 25 µM; 5.3% of 47,000 active; AID 1645860
USP28 inh: inhibitors of human USP28 deubiquitinase | 3% of 47,000 active | purified USP28, Ub-rhodamine cleavage fluorescence, 30 min | AID 1645857 | Q96RU2 | inhibition, % at 25 µM
* hit, by the source's call; . = no result shown. Cut-off read from the data, not from the text of the source: active = inhibition above about 30%; inactive = the rest.

SMILES	USP17 block	USP30 block	USP28 inh
Nc1cc(OC(=O)c2ccccc2F)nn1S(=O)(=O)c1ccccc1	0	6	3
O=C(c1cc2ccccc2[nH]1)N1CCOCC(Cc2ccncn2)C1 (centres undefined)	.	-6	-6
CCn1nccc1C(=O)N1CCN(c2ncnc3c2CCC3)CC1	0	2	-4
CN(Cc1cc(=O)n2ccsc2n1)c1ccccc1	1	-71	-9
COc1ccccc1CNC(=O)C1CCCN(S(=O)(=O)Cc2ccc(Cl)cc2)C1 (centres undefined)	16	30*	17
O=C(NC1CCCC1)c1ccc(-c2ccc(S(=O)(=O)NCc3ccccc3)cc2)cc1	19	41*	23
N#Cc1ccc(NC(=O)c2cccc(OCc3ccccc3)c2)cc1	3	-1	22
CC(C)N1C(=O)C2COCCN2C(=O)c2cc3c(cc21)OCO3 (centres undefined)	37*	.	.
Cc1ccc(CN2CCc3oc(C)c(C(=O)NCc4ccco4)c3C2)cc1	-14	-171	-32
COc1ccc(C(=O)c2c[nH]c(C(N)=O)c2)cc1	3	20	3
CCc1ccc(Nc2cc(C(=O)NCCCOC(C)C)c3ccccc3n2)cc1	69*	-34	5
CCn1nnc2c(N3CCN(c4ccccc4OC)CC3)ncnc21	-13	-40	-3
CN1[C@@H](CCC(=O)NCc2cccnc2)CNC(=O)[C@@H]2[C@H]1CCN2CC1CC1	-1	12	2
O=C(CN1C(=O)c2ccccc2S1(=O)=O)Nc1c(F)cccc1F	2	14	9
Cc1sc(-c2ccc(Cl)nc2)nc1OC(=O)c1ccc(F)cc1F	53*	45*	10
CCc1ccc(-n2c(C)cc(/C=C3\C(=N)N4N=CSC4=NC3=O)c2C)cc1	46*	-433	-136
COc1ccc(CC(=O)OCC(=O)N2c3ccccc3NC(=O)C2(C)C)cc1	34*	-12	13
O=C(NC1=NCCS1)c1cnn(Cc2ccccc2)c1	2	0	-7
O=C(Cn1c(=O)n(-c2ccc(F)cc2)c2ncccc21)NCc1ccccc1	18	9	23
Cc1nc(-c2cccc(NC(=O)c3ccc4c(c3)OCO4)c2)no1	-48	-231	-39
COC(=O)c1ccc(C(=O)OC)c(N2C(=O)CSCC2=O)c1	20	49*	13
COC(=O)c1ccccc1NC(=O)CNc1cc(Cl)ccc1N1CCOCC1	-11	-20	-14
CC(C)CCNC(=O)C1(C)Cn2c(cc3ccccc32)C(=O)N1Cc1cccnc1 (centres undefined)	2	6	1
Cc1cc(N2CCCCC2)nc2ccc(NC(=O)CCC(=O)NC(C)c3ccc4c(c3)OCCO4)cc12 (centres undefined)	36*	11	17
O=C(NCCc1nc2ccccc2[nH]1)c1[nH]nc2c1CCc1ccccc1-2	10	45*	18
SMILES	USP17 block	USP30 block	USP28 inh
CC(Sc1n[nH]c2nc3ccccc3n12)C(=O)Nc1ccc2c(c1)OCCO2 (centres undefined)	39*	-9	26
COc1ccccc1CNC(=O)Cn1c(C)nc2onc(C)c2c1=O	16	35*	13
O=C(Nc1oc2ccccc2c(=O)c1-c1ccc(F)cc1)c1ccccc1	8	18	13
O=C(CN1C(=O)C(C(=O)N2CCCCC2)Sc2ccccc21)N1CCCCC1 (centres undefined)	1	7	2
COc1cccc(CC(=O)NC2CCN(c3ccccc3)C2=O)c1 (centres undefined)	9	16	5
CCCCCCCCC/C=C/C(=O)CCc1c(O)c(C=O)c2c(c1O)C(=O)OC2O (centres undefined)	75*	-9	71*
COCCn1c(=S)[nH]c2cc(C(=O)NCCSCc3ccccc3)ccc2c1=O	27	71*	17
N#Cc1ccccc1Cn1c(=O)n(CCCCC(=O)NCCc2ccccc2)c(=O)c2ccccc21	78*	19	24
C[C@]12C(=O)N(c3ccccc3C(=O)NC3CCCCC3)C(=O)N1CCc1c2[nH]c2ccccc12	45*	32*	6
Cc1ccc(Nc2nccc(C3CCCN(C(=O)c4ccccn4)C3)n2)nc1 (centres undefined)	-12	-6	-13
Cc1cc(N2CCOCC2)ccc1NC(=O)C1CCN(c2ncccn2)CC1	1	1	-15
CN(C)C(=O)CSc1nnc(-c2cccc(Cl)c2)n1-c1ccc(Cl)c(C(F)(F)F)c1	68*	47*	11
Cc1ccccc1C(=O)c1ccc(C(=O)NC2CCCCCC2)[nH]1	14	52*	4
Nc1nc(Sc2ccc(Cl)cc2)cc(N2CCCCC2)n1	-11	10	6
Cn1ccc2c(cc(C(=O)NC3CCCCCC3)n2C)c1=O	-18	-14	-4
CCn1ncc(CN(C)C(=O)Nc2ccc(Cl)cc2)c1C	16	32*	9
Cc1cc(C(=O)N2C[C@H]3C[C@H]4[C@](C2)(CN(Cc2cccc(Cl)c2)S4(=O)=O)O3)no1	-5	-5	-10
CS(=O)(=O)N1CCC(C(=O)N2CCCCC2)Oc2ccccc21 (centres undefined)	15	.	.
Cn1c(=O)c2c(nc(CN3CCN(c4ccccc4)CC3)n2CCN2CCOCC2)n(C)c1=O	-5	-3	-2
Cc1ccc(CCNC(=O)CN2C(=O)CSc3cc(S(=O)(=O)N4CCCC4)ccc32)cc1	-11	-26	-7
O=C(O)c1cnn2c3c(cnc12)CCCCCC3	-5	2	7
Cc1ccc2c(c1)c(=O)c1c(n2C)CCN(CC(=O)Nc2ccccc2F)C1	-80	-148	-39
Cc1ccccc1NC(=O)NCCc1cn(C)c2ncccc12	11	9	11
O=C(c1ccc(Cl)cc1)N1CCc2nc(C(=O)N3CCOCC3)sc2CC1	-6	-9	-3
Cc1ccccc1N1CC(c2nnc(NC(=O)Cc3ccc(Cl)cc3)s2)CC1=O (centres undefined)	2	17	11
SMILES	USP17 block	USP30 block	USP28 inh
Cc1nn2c(C)c(C(=O)Nc3ccccc3Cl)nnc2c1-c1ccccc1	9	23	10
CCOC(=O)C(Cc1ccccc1)NC(=O)CCc1nnc2ccc(N(CC)CC)nn12 (centres undefined)	-14	-16	-3
O=C(Cc1cccnc1)N[C@@H]1CC[C@@H](Oc2cccc(F)c2)[C@H](O)[C@H]1O	3	7	0
CC(CC(=O)N1CCc2ccccc21)S(=O)(=O)c1ccc2c(c1)NC(=O)CCS2 (centres undefined)	8	-12	4
CCN1CCN(c2cc(C)c3cc(NC(=O)c4cncc(Br)c4)ccc3n2)CC1	-16	-44	21
Cc1cccc(C)c1NC(=O)CSc1ncnc2c1cnn2-c1ccc(Cl)cc1	0	-14	-2
CC(=O)N1CCc2cc(S(=O)(=O)NCC3COc4ccccc4O3)ccc21 (centres undefined)	38*	8	9
Cc1nc(N)nc(C)c1CC(=O)N1CC[C@@H]2[C@H](C1)[C@@H](c1ccccc1)CN2C	7	17	5

From PubChem
